The nature of assay [1]: A549 cell viability effects, profiling panel, calcein-AM fluorescence, 48 h, basal (AID 1162). The following applies: higher = more signal.
Assay [2] in a line: adipocyte viability effects, profiling panel, cell-based, 3T3-L1 adipocytes, calcein-AM fluorescence, 48 h, basal (AID 1163). The following applies: 3T3-L1 adipocytes viability, higher = more signal.
The nature of assay [3]: HepG2 cell viability effects, profiling panel, calcein-AM fluorescence, 48 h, basal (AID 1164). Particulars: higher = more signal.
Assay [4] is described as follows: MM1S cell viability effects, profiling panel, calcein-AM fluorescence, 48 h, basal (AID 1165).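 Note: viability of MM1S multiple myeloma cells under basal unstimulated conditions.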 The following applies: higher = more signal.
Assay [5] can be described thus: basal RPMI8226 viability, no added stimulus, profiling panel, cell-based, calcein-AM fluorescence, 48 h, PK04 Diversity Set (AID 1166).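 Note: cells grown under basal conditions without added stimulus.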 Particulars: RPMI8226 myeloma viability, higher = more signal.
The nature of assay [6]: basal HepG2 mitochondrial membrane potential changes, profiling panel, cell-based, JC-1 fluorescence, 24 h, 100 nL compound (AID 1167). Particulars: higher = more signal.
Assay [7] can be described thus: basal 3T3-L1 adipocyte mitochondrial potential changes, profiling panel, cell-based, JC-1 fluorescence, 3T3-L1 adipocytes, 24 h, 100 nL compound (AID 1168). The following applies: JC-1 mitochondrial fluorescence, higher = more signal, called active from +8 up or from −8 down.
A short description of assay [8]: basal RPMI8226 mitochondrial membrane potential changes, profiling panel, cell-based, JC-1 fluorescence, 24 h, 100 nL compound (AID 1169). The following applies: RPMI8226 myeloma, JC-1 mitochondrial potential fluorescence, higher = more signal.
A short description of assay [9]: basal MM1S mitochondrial membrane potential changes, profiling panel, cell-based, JC-1 fluorescence, 24 h, 100 nL compound (AID 1170). Particulars: higher = more signal.
Assay [10] is described as follows: A549 lung cancer cell viability effects, profiling panel, resazurin fluorescence, 24 h, PK04 Diversity Set (AID 1171). The following applies: higher = more signal, called active from +8 up or from −8 down. In general terms: Resazurin is reduced to fluorescent resorufin, in cell work by metabolically active cells.

The source made the active and inactive calls.
Note: test concentration not given here.

As for `CC(C)OC(=O)CC(=O)CC(O)c1cccc([N+](=O)[O-])c1` (stereo not given), the z-score was 1.07 in assay [1]; 0.804 in assay [2]; 0.729 in assay [3]; 1.21 in assay [4]; 0.0484 in assay [5]; -0.524 in assay [6]. In addition, the z-score in [7] is -0.718 (inactive); in assay [8] it was 0.193; in assay [9], -1.38; in assay [10] it was 0.0126 (inactive).

Take `COc1ccc(C(=O)Nc2cccc(CN3C(=O)[C@]4(O[C@H](CC(=O)N5Cc6ccccc6C[C@H]5CO)[C@@H]([Si](C)(C)c5ccc(OC)cc5)[C@@H]4C)c4ccccc43)c2)cc1`: the z-score was -0.969 in [1]; 1.3 in [2]; -1.05 in assay [3]; -0.253 in assay [4]; -2.56 in [5]; 0.729 in [6]. For the same molecule, the z-score in assay [7] was -0.458 (inactive); in [8], -0.93; in [9], -0.313; in assay [10] it was -1.31 (inactive).

Consider `O=C1[C@@H]2[C@@H](CC(COc3ccccc3)=C([C@H](O)CCc3ccccc3)[C@@H]2CO)C(=O)N1Cc1ccccc1`, for which the z-score in assay [1] is -0.137; in [2] it was -0.331; in [3], -1.32; in assay [4], -3.23; in assay [5] it was -3.48; in assay [6] it was 0.325. For the same molecule, the z-score in assay [7] was -0.0321 (inactive); in assay [8], -1.04; in [9], -1.33; in [10], -0.833 (inactive).

With `Cc1ccc(C(C)CC(O)C2C=CC3C(=O)N(C)C(=O)C3N2Nc2ccccc2)o1` (stereo not given), the z-score in assay [1] was -0.428; in assay [2], -1.01; in assay [3], 0.345; in assay [4] it was -0.144; in assay [5], 0.0166; in [6] it was -1.35. The z-score in assay [7] is -0.592 (inactive); in assay [8], 0.347; in assay [9], -0.249; in [10], -0.18 (inactive).

Regarding `CCCC#C[Si](O[C@H](CC)c1cn(Cc2ccccc2)nn1)(C(C)C)C(C)C`, the z-score was -0.164 in [1]; -0.782 in assay [2]; 0.709 in assay [3]; -0.588 in assay [4]; -0.439 in assay [5]; 0.0193 in [6]. Further, the z-score is -0.497 (inactive) in assay [7], 0.973 in assay [8], -1.16 in assay [9] and -0.406 (inactive) in [10].

With `COc1ccc([Si](C)(C)[C@H]2[C@H](CCO)O[C@@]3(C(=O)N(Cc4cccc(N5C(=O)c6ccccc6Oc6ccccc65)c4)c4ccccc43)[C@@H]2C)cc1`, the z-score in assay [1] is -1.24; in assay [2], 0.508; in assay [3], -4.22; in [4] it was -2.87; in [5] it was -4.3; in assay [6], -0.19. Besides, the z-score is 2.27 (inactive) in [7], -1.03 in assay [8], -1.84 in assay [9] and -2.25 (inactive) in assay [10].

For `CCCNC(=O)[C@@]1(Sc2ccc(C)cc2)CC(=O)N(Cc2ccccc2Cl)[C@@H]1c1ccc(CO)cc1I`, the z-score in assay [1] was 1.43; in [2], -0.139; in [3] it was 1.01; in assay [4] it was -1.9; in assay [5] it was -1.67; in assay [6], 0.377. Besides, the z-score in assay [7] was 0.667 (inactive); in [8] it was -0.547; in [9] it was -1.87; in assay [10], 0.204 (inactive).

For the molecule `Cc1ccc(S[C@]2(C(=O)NCCCN(C)C)CC(=O)N(Cc3ccccc3C(F)(F)F)[C@@H]2c2ccc(CO)cc2I)cc1`, the z-score in assay [1] is 0.476; in assay [2], 0.449; in assay [3], -0.297; in [4] it was -2.72; in assay [5] it was -1.87; in assay [6], -0.817. In addition, the z-score in assay [7] was -0.395 (inactive); in assay [8], -0.302; in [9], -1.35; in assay [10] it was 0.537 (inactive).

Consider `C=CC[C@@]12N=C(c3ccc(OCCCO)cc3)O[C@@H]1c1ccccc1N(CCC)C2=O`, for which the z-score is -0.604 in assay [1]; 0.96 in [2]; -1.16 in [3]; -1.79 in [4]; -3.66 in assay [5]; 1.07 in [6]. Further, the z-score in assay [7] was 2.64 (inactive); in assay [8] it was -1.22; in [9], -0.994; in [10] it was 0.0626 (inactive).

In the case of `COC(=O)C[C@H]1O[C@@]2(C[C@@H]1[Si](C)(C)C)C(=O)N(C)c1ccccc12`, the z-score in assay [1] was 0.904; in assay [2], 0.69; in assay [3] it was 0.606; in assay [4], 0.561; in [5] it was -0.356; in [6] it was 1.23. The z-score in assay [7] was 0.63 (inactive); in assay [8], -1.09; in assay [9] it was 0.965; in assay [10], 0.543 (inactive).

For the molecule `O=C1NC(=O)C2C1C=CC(C(O)c1ccc(B(O)O)cc1)N2Nc1ccc(Cl)cc1Cl` (stereo not given), the z-score in assay [1] was -0.591; in assay [2], -1.33; in assay [3], -1.19; in assay [4], -1.62; in assay [5], -1.58; in assay [6] it was -1.75. Besides, the z-score in assay [7] is -1.12 (inactive); in [8], 0.482; in assay [9], -0.682; in assay [10], -0.616 (inactive).

Turning to `CC(C)N1C(=O)C[C@@](C(=O)NCCN2CCOCC2)(c2ccc([N+](=O)[O-])cc2)[C@H]1c1ccc(CO)cc1`, the z-score in assay [1] was -0.827; in assay [2], -0.641; in assay [3], -0.235; in assay [4], -0.617; in assay [5], 0.0859; in [6], 0.0432. Besides, the z-score in assay [7] was -0.279 (inactive); in assay [8], -0.95; in assay [9], -0.672; in assay [10] it was 1.05 (inactive).

As for `CCCNC(=O)[C@@]1(c2ccc([N+](=O)[O-])cc2)CC(=O)N(C(C)C)[C@@H]1c1ccc(CO)cc1`, the z-score in assay [1] is 0.186; in assay [2], 0.81; in assay [3] it was -0.359; in [4], 0.167; in assay [5], 0.11; in assay [6], -0.534. The z-score is -0.584 (inactive) in [7], 0.195 in [8], 0.892 in assay [9] and 0.0564 (inactive) in assay [10].

In the case of `NCCCCCCNC(=O)[C@@H]1C[C@@H]2C(=O)N3CCC[C@H]3C(=O)N2[C@@H]1c1cccc(OCCO)c1`, the z-score in assay [1] was 0.108; in assay [2] it was 1.18; in [3], -0.12; in assay [4] it was 0.597; in assay [5] it was 0.313; in [6] it was 0.127. The z-score in assay [7] is 0.391 (inactive); in assay [8], -0.675; in assay [9] it was 0.468; in assay [10], 0.999 (inactive).

In the case of `Cc1ccc(S[C@]2(C(=O)NCc3ccccc3)CC(=O)N(Cc3ccccc3C(F)(F)F)[C@@H]2c2ccc(CO)cc2)cc1`, the z-score in assay [1] was 0.653; in assay [2], 0.269; in [3], 1.73; in assay [4], 0.0811; in [5], 1.36; in assay [6], 0.779. Further, the z-score is 0.311 (inactive) in [7], -0.0337 in assay [8], -0.216 in [9] and -1.35 (inactive) in [10].

For the molecule `C=C(CCCC)/C(=C/C[C@H](OC(=O)c1ccncc1)c1cccc(OCCO)c1)c1cnc2ccccc2c1`, the z-score in assay [1] was 1.35; in assay [2], -0.893; in assay [3], 0.0815; in assay [4], -3.37; in [5], -2.3; in assay [6] it was 0.99. The z-score in assay [7] was -1.16 (inactive); in [8] it was -0.817; in assay [9] it was -0.718; in assay [10], 0.588 (inactive).

Source of the values: PubChem BioAssay.
